# Measurements published in PubChem BioAssay (Tox21).
# Several values for one entry are separate records, joined by “and”; a condition that tells them apart may be missing. Equal values may be shown once. Inconclusive results are not listed. A call without a number means that no potency is given here. Where a structure was tested more than once in an assay, its records may differ in their call. Activity calls are given as the source filed them. Unless noted, calls follow the shape of the dose curve; as a rule, active = well fitted curve in the direction sought with a large enough effect in the repeat runs; inconclusive = weak or mixed curves; inactive = no such curve, though single readings can be large; an effect the other way counts as inactive or inconclusive.
# Columns and labels:
# [1] = A CellTox Green Cytotoxicity Assay to monitor cytotoxicity in HepG2 cells - 0 hour (AID 1224882); also: nearly all actives have a fitted effect of over 35% in size
# Summary of the method: (§1)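 First, HepG2 cells (600/well) mixed with reagent were plated; second, after 5 h at 37 C they received compounds via pintool; third, fluorescence was measured at 0 h through 40 h at 8 h intervals.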
# [2] = A CellTox Green Cytotoxicity Assay to monitor cytotoxicity in HepG2 cells - 32 hour (AID 1224883); also: nearly all actives have a fitted effect of over 50% in size
# Summary of the method: as §1
# [3] = A CellTox Green Cytotoxicity Assay to monitor cytotoxicity in HEK293 cells - 8 hour (AID 1224884); also: nearly all actives have a fitted effect of over 35% in size
# Summary of the method: (§2)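 Dead-cell fluorescence measured kinetically: asymmetric cyanine dye, HEK293, 600 cells/well, 5 h settle, 23 nL cpd/DMSO, 37 C, reads 0–40 h every 8 h.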
# [4] = qHTS RealTime-Glo MT Cell Viability Assay in HepG2 cells - 16 hour (AID 1224885); also: nearly all actives have a fitted effect of over 50% in size
# Summary of the method: (§3)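 Real-time, nonlytic viability: 600 HepG2 cells/well mixed with NanoLuc enzyme plus prosubstrate; 5 h settle, compound (DMSO) added by pintool; luminescence monitored over 40 h at 37 C.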
# [5] = qHTS RealTime-Glo MT Cell Viability Assay in HEK293 cells - 24 hour (AID 1224886); also: nearly all actives have a fitted effect of over 50% in size; also: potency is read from the fitted curve at half-maximal effect
# Summary of the method: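 Cells + reagent dispensed (600 cells/well, HEK293) → 5 h at 37 C/5% CO2 → 23 nL compound in DMSO pinned → 40 h at 37 C → luminescence read at 0, 8, 16, 24, 32, 40 h.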
# [6] = qHTS RealTime-Glo MT Cell Viability Assay in HEK293 cells - 8 hour (AID 1224887); also: nearly all actives have a fitted effect of over 50% in size; also: potency is read from the fitted curve at half-maximal effect
# Summary of the method: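 600 HEK293 cells per well, dispensed already mixed with RealTime-Glo MT reagents. Compound dosing came 5 h later. The same wells were read for luminescence at 0, 8, 16, 24, 32 and 40 h of exposure at 37 C.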
# [7] = A CellTox Green Cytotoxicity Assay to monitor cytotoxicity in HEK293 cells - 16 hour (AID 1224888); also: nearly all actives have a fitted effect of over 35% in size
# Summary of the method: as §2
# [8] = qHTS RealTime-Glo MT Cell Viability Assay in HepG2 cells - 0 hour (AID 1224889); also: nearly all actives have a fitted effect of over 50% in size
# Summary of the method: as §3
# [9] = qHTS assay to identify small molecule antagonists of the estrogen receptor alpha (ER-alpha) signaling pathway using the BG1 cell line in the presence of 0.1 nM 17-beta-estradiol - cell viability counter screen (AID 1259241); also: nearly all actives have a fitted effect of over 40% in size; also: potency is read from the fitted curve at half-maximal effect
# Summary of the method: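 Following 5 days in phenol red-free medium with charcoal-stripped serum, VM7Luc4E2 cells received test compounds alongside 0.1 nM 17beta-estradiol (final) at 37C for 22 hr. Live cells were then quantified via protease-substrate fluorescence.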
# [10] = qHTS assay to identify small molecule antagonists of the androgen receptor (AR) signaling pathway using the MDA cell line in the presence of 0.5 nM R1881 - cell viability counter screen (AID 1259242); also: nearly all actives have a fitted effect of over 45% in size
# Summary of the method: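 qHTS format. MDA-kb2 (MMTV-luc, AR/GR responsive) + cpd + 0.5 nM R1881 final, 16 hr 37C/0% CO2 → CellTiter-Fluor 30 min → fluorescence intensity.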
# [11] = biological target: Estrogen receptor (Homo sapiens) (UniProt P03372); experiment: qHTS assay to identify small molecule antagonists of the estrogen receptor alpha (ER-alpha) signaling pathway using the BG1 cell line in the presence of 0.1 nM 17-beta-estradiol (AID 1259244); also: nearly all actives have a fitted effect of over 50% in size; also: potency is read from the fitted curve at half-maximal effect
# Chain of Estrogen receptor (Homo sapiens) (P03372 whole entry, looked up): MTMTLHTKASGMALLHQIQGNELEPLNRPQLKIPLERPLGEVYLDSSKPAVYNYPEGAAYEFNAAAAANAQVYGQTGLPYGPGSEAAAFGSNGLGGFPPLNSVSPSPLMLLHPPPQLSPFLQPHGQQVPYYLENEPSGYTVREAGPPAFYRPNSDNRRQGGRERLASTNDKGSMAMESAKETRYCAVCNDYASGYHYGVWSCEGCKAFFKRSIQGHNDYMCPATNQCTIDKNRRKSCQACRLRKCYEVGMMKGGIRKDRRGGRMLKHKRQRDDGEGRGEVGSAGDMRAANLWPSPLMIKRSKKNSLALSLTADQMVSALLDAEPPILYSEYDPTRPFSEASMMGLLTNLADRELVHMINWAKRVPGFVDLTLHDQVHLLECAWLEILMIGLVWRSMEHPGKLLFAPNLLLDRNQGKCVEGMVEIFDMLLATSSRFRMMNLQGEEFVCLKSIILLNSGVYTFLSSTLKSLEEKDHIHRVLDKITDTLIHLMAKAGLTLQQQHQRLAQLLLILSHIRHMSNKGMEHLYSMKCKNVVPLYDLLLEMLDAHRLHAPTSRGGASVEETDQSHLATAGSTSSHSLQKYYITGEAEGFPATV
# Summary of the method: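 Reporter is a stably transfected luciferase under four estrogen responsive elements in VM7Luc4E2 cells expressing native full-length ER-alpha; inhibition of 0.1 nM (final) 17beta-estradiol-driven signal over 22 h is read by luminescence.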
# [12] = qHTS assay to identify small molecule HDAC inhibitors (AID 1259364);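 also: wild-type HCT-116 cells with endogenous class I/II HDAC activity; top concentration of the series differs between compounds; nearly all actives have a fitted effect of over 45% in size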
# Summary of the method: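 Quantitative high-throughput format: overnight-seeded HCT-116 cells got compounds for 2 hr at 37C; HDAC-Glo I/II reagent added, 30 min RT, luminescence measured.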
# [13] = qHTS assay to identify small molecule HDAC inhibitors - cell viability counter screen (AID 1259365); also: nearly all actives have a fitted effect of over 50% in size; also: potency is read from the fitted curve at half-maximal effect
# Summary of the method: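 HCT-116 wild-type, overnight attachment; 2hr drug exposure, 37C; CellTiter-Glo luminescent ATP readout after 30min RT.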
# [14] = qHTS assay to identify small molecule agonists of the sonic hedgehog signaling (Shh) pathway - cell viability counter screen (AID 1259366); also: nearly all actives have a fitted effect of over 50% in size; also: potency is read from the fitted curve at half-maximal effect
# Summary of the method: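 Compounds in DMSO were pin-transferred onto 3T3 Gli1-Luc cells that had settled 4hr; plates then stood 24hr at 37C and 5% CO2. One hour before the end, CellTiter-Fluor was added and fluorescence recorded.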
# [15] = qHTS assay to identify small molecule agonists of the sonic hedgehog signaling (Shh) pathway (AID 1259368; calls by dose curve;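 also: NIH/3T3-derived 3T3Gli1-Luc cells carrying a stable Gli1-driven firefly luciferase reporter; series mostly up to about 92 µM; nearly all actives have a fitted effect of over 15% in size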)
# Summary of the method: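 Quantitative high-throughput format using a Gli1-driven firefly luciferase reporter line derived from NIH/3T3 cells. After a 24 hr compound treatment at 37 C and 5% CO2, luminescence reported Gli1 response element activity.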
# [16] = qHTS assay to identify small molecule antagonists of the sonic hedgehog signaling (Shh) pathway (AID 1259369; calls by dose curve; also: nearly all actives have a fitted effect of over 45% in size; also: potency is read from the fitted curve at half-maximal effect)
# Summary of the method: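 Stable Gli1-Luc reporter NIH/3T3 clone; quantitative HTS in stimulated mode with conditioned medium. Luminescence measured after 24hr compound treatment at 37 C.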
# [17] = A CellTox Green Cytotoxicity Assay to monitor cytotoxicity in HepG2 cells - 8 hour (AID 1224890); also: nearly all actives have a fitted effect of over 45% in size
# Summary of the method: as §1
# [18] = qHTS assay to identify small molecule antagonists of the sonic hedgehog signaling (Shh) pathway - cell viability counter screen (AID 1259367); also: nearly all actives have a fitted effect of over 55% in size; also: potency is read from the fitted curve at half-maximal effect
# Summary of the method: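 Viability was read by CellTiter-Fluor fluorescence in the same wells, reagent added 23 hr into compound treatment and incubated 1 hr at 37C. The 3T3 Gli1-Luc reporter cells (2,000/well) received conditioned medium after compound and ran 24 hr.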
SMILES,Potency [1],Potency [2],Potency [3],Potency [4],Potency [5],Potency [6],Potency [7],Potency [8],Potency [9],Potency [10],Potency [11],Potency [12],Potency [13],Potency [14],Potency [15],Potency [16],Potency [17],Potency [18]
ClC1=C(Cl)[C@]2(Cl)[C@H]3[C@H]([C@H]4C=C[C@H]3C4)[C@@]1(Cl)C2(Cl)Cl,inactive,inactive,inactive,inactive,inactive,inactive,inactive,inactive,inactive,inactive,inactive,inactive,inactive,inactive,inactive,inactive,–,–
COc1ccc(N)cc1N,inactive,inactive,inactive,inactive,40.1 µM (active),25.3 µM (active),inactive,inactive,–,–,–,inactive,15.8 µM (active),–,inactive,3.55 µM (active) and 8.29 µM (active),inactive,15.8 µM (active) and 33 µM (active)
CCCCCCCCCBr,inactive,inactive,inactive,inactive,inactive,inactive,inactive,inactive,inactive,inactive,inactive,inactive,inactive,–,inactive,inactive,inactive,inactive
CCN,inactive,inactive,inactive,inactive,inactive,inactive,inactive,inactive,inactive,inactive,–,inactive,inactive,inactive,inactive,inactive,inactive,inactive
CCCCCCCCCCCCBr,inactive,inactive,inactive,inactive,inactive,inactive,inactive,inactive,inactive,inactive,inactive,inactive,inactive,inactive,inactive,inactive,inactive,inactive
Cc1cc(C)c(C2=C(OC(=O)CC(C)(C)C)C3(CCCC3)OC2=O)c(C)c1,inactive,inactive,inactive,inactive,inactive,inactive,inactive,inactive,inactive,inactive,inactive,inactive,inactive,inactive,inactive,–,–,inactive
C=CCOC(N)=O,inactive,inactive,inactive,inactive,inactive,inactive,inactive,inactive,inactive,inactive,–,inactive,inactive,inactive,inactive,inactive,inactive,inactive
CC(=[OH+])/C=C(/C)[O-].CC(=[OH+])/C=C(\C)[O-].CC(=[OH+])/C=C(\C)[O-].[Fe],inactive,inactive,inactive,inactive,inactive,inactive,inactive,inactive,inactive,inactive,inactive,inactive,inactive,inactive,inactive,inactive,inactive,inactive
ClC(Cl)=C(Cl)Cl,inactive,inactive,inactive,inactive,inactive,inactive,inactive,inactive,inactive,inactive,–,inactive,inactive,inactive,inactive,inactive,inactive,inactive
Clc1ccc(C(c2ccccc2Cl)C(Cl)(Cl)Cl)cc1 (stereo unspecified),inactive,inactive,inactive,inactive,49.3 µM (active) and inactive,49.3 µM (active) and inactive,inactive,inactive,inactive,inactive,inactive,inactive,inactive,–,inactive,inactive,inactive,inactive
c1ccc(OCC2CO2)cc1 (stereo unspecified),inactive,inactive,inactive,inactive,inactive,inactive,inactive,inactive,inactive,inactive,–,inactive,inactive,inactive,inactive,inactive,–,inactive
C1CCC2CCCCC2C1 (stereo unspecified),inactive,inactive,inactive,inactive,inactive,inactive,inactive,inactive,inactive,inactive,inactive,inactive,inactive,inactive,inactive,inactive,–,inactive
S=C=Nc1cccc2ccccc12,inactive,inactive,inactive,inactive,inactive,21.7 µM (active),inactive,inactive,30.3 µM (active),inactive,19.1 µM (active),inactive,inactive,53.9 µM (active),inactive,–,inactive,–
